In the supplement of paper PMC4022240:
± gives the standard deviation.

Legend:
Assay in all cases: peptide microarray binding signal (635 nm), min-max normalized on array (fraction of array maximum); higher = stronger binding
Conditions in all cases: peptide region: H3 1-13
[1] = molecular target: T1, HaloTag-ATRX ADD domain (163-292)
T1 chain: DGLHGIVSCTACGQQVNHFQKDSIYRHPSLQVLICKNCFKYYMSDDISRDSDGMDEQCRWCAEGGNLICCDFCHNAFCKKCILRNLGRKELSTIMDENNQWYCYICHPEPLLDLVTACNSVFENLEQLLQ
Procedure: (§1)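 Histone 13-mer peptides were synthesized as cellulose conjugates with a C-terminal 20-atom PEG linker and printed in triplicate on nitrocellulose. The sequence given is the unmodified backbone; PTMs (Kme1/2/3, Kac, Sph/Tph, Rme/Rme2a/Rme2s, Rcit) are listed in the label and the 'peptide modifications' condition. Slides were probed at 4 °C for 1 h with biotin-labelled (HQ)5-HaloTag reader fusions (ATRX-ADD, ING2-PHD) then streptavidin-Alexa647, or with rabbit histone antibodies then anti-rabbit Alexa647. The mean 635 nm signal of the triplicate spots was scaled 0-1 between the lowest and highest values on each array.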

[2] = molecular target: HaloTag-ING2 PHD (mouse Ing2 200-280)
Procedure: as §1

[3] = molecular target: anti-H3K4me3 antibody ab8580
Procedure: as §1

[4] = molecular target: anti-H3K9me3 antibody ab8898
Procedure: as §1

[5] = peptide modifications: H3K4me1 H3K9me2, binder concentration: 1:2,000 dilution
[6] = peptide modifications: H3K4me1 H3K9me2, binder concentration: 1:10,000 dilution
[7] = peptide modifications: H3K4me1 H3K9me3, binder concentration: 1:2,000 dilution
[8] = peptide modifications: H3K4me1 H3K9me3, binder concentration: 1:10,000 dilution
[9] = peptide modifications: H3K4me1 H3T6ph, binder concentration: 1:2,000 dilution
[10] = peptide modifications: H3K4me1 H3T6ph, binder concentration: 1:10,000 dilution
[11] = peptide modifications: H3K4me2, binder concentration: 1:2,000 dilution
[12] = peptide modifications: H3K4me2, binder concentration: 1:10,000 dilution
[13] = peptide modifications: H3K4me2 H3K9ac, binder concentration: 1:2,000 dilution
[14] = peptide modifications: H3K4me2 H3K9ac, binder concentration: 1:10,000 dilution
[15] = peptide modifications: H3K4me2 H3K9me1, binder concentration: 1:2,000 dilution
[16] = peptide modifications: H3K4me2 H3K9me1, binder concentration: 1:10,000 dilution
[17] = peptide modifications: H3K4me2 H3K9me2, binder concentration: 1:2,000 dilution
[18] = peptide modifications: H3K4me2 H3K9me2, binder concentration: 1:10,000 dilution
[19] = peptide modifications: H3K4me2 H3K9me3, binder concentration: 1:2,000 dilution
[20] = peptide modifications: H3K4me2 H3K9me3, binder concentration: 1:10,000 dilution
[21] = peptide modifications: H3K4me2 H3T6ph, binder concentration: 1:2,000 dilution
[22] = peptide modifications: H3K4me2 H3T6ph, binder concentration: 1:10,000 dilution
[23] = peptide modifications: H3K4me3, binder concentration: 1:2,000 dilution
[24] = peptide modifications: H3K4me3, binder concentration: 1:10,000 dilution

ARTKQTARKSTGG [H3 1-13 A R T Kme Q T A R Kme2 S T G G]
peptide microarray binding signal ([1]; peptide modifications: H3K4me1 H3K9me2, binder concentration: 500 nM): 0.0151 ± 0.00042
peptide microarray binding signal ([2]; peptide modifications: H3K4me1 H3K9me2, binder concentration: 10 nM): 0.155 ± 0.014
peptide microarray binding signal ([2]; peptide modifications: H3K4me1 H3K9me2, binder concentration: 100 nM): 0.182 ± 0.062
peptide microarray binding signal [3, 5]: 0.0488 ± 0.0073
peptide microarray binding signal [3, 6]: 0.0289 ± 0.0056
peptide microarray binding signal [4, 5]: 0.00408 ± 0.00035
peptide microarray binding signal [4, 6]: 0.00409 ± 0.00034

ARTKQTARKSTGG [H3 1-13 A R T Kme Q T A R Kme3 S T G G]
peptide microarray binding signal ([1]; peptide modifications: H3K4me1 H3K9me3, binder concentration: 50 nM): 0.253 ± 0.034
peptide microarray binding signal ([1]; peptide modifications: H3K4me1 H3K9me3, binder concentration: 500 nM): 0.336 ± 0.03
peptide microarray binding signal ([2]; peptide modifications: H3K4me1 H3K9me3, binder concentration: 10 nM): 0.335 ± 0.065
peptide microarray binding signal ([2]; peptide modifications: H3K4me1 H3K9me3, binder concentration: 100 nM): 0.547 ± 0.039
peptide microarray binding signal [3, 7]: 0.243 ± 0.018
peptide microarray binding signal [3, 8]: 0.101 ± 0.049
peptide microarray binding signal [4, 7]: 0.4 ± 0.096
peptide microarray binding signal [4, 8]: 0.275 ± 0.034

ARTKQTARKSTGG [H3 1-13 A R T Kme Q Tph A R K S T G G]
peptide microarray binding signal ([1]; peptide modifications: H3K4me1 H3T6ph, binder concentration: 50 nM): 0.00661 ± 0.00014
peptide microarray binding signal ([1]; peptide modifications: H3K4me1 H3T6ph, binder concentration: 500 nM): 0.0257 ± 0.00052
peptide microarray binding signal ([2]; peptide modifications: H3K4me1 H3T6ph, binder concentration: 10 nM): 0.087 ± 0.04
peptide microarray binding signal ([2]; peptide modifications: H3K4me1 H3T6ph, binder concentration: 100 nM): 0.211 ± 0.02
peptide microarray binding signal [3, 9]: 0.00296 ± 0.00042
peptide microarray binding signal [3, 10]: 0.00194 ± 0.00011
peptide microarray binding signal [4, 9]: 0.00414 ± 0.00036
peptide microarray binding signal [4, 10]: 0.00259 ± 0.00028

ARTKQTARKSTGG [H3 1-13 A R T Kme2 Q T A R K S T G G]
peptide microarray binding signal ([1]; peptide modifications: H3K4me2, binder concentration: 50 nM): 0.00564 ± 0.00013
peptide microarray binding signal ([1]; peptide modifications: H3K4me2, binder concentration: 500 nM): 0.0118 ± 0.00057
peptide microarray binding signal ([2]; peptide modifications: H3K4me2, binder concentration: 10 nM): 0.0623 ± 0.0073
peptide microarray binding signal ([2]; peptide modifications: H3K4me2, binder concentration: 100 nM): 0.0581 ± 0.0074
peptide microarray binding signal [3, 11]: 0.03 ± 0.01
peptide microarray binding signal [3, 12]: 0.0164 ± 0.0011
peptide microarray binding signal [4, 11]: 0.00156 ± 0.00023
peptide microarray binding signal [4, 12]: 0.00115 ± 2e-05

ARTKQTARKSTGG [H3 1-13 A R T Kme2 Q T A R Kac S T G G]
peptide microarray binding signal ([1]; peptide modifications: H3K4me2 H3K9ac, binder concentration: 50 nM): 0.0115 ± 0.00036
peptide microarray binding signal ([1]; peptide modifications: H3K4me2 H3K9ac, binder concentration: 500 nM): 0.0237 ± 0.0019
peptide microarray binding signal ([2]; peptide modifications: H3K4me2 H3K9ac, binder concentration: 10 nM): 0.954 ± 0.21
peptide microarray binding signal ([2]; peptide modifications: H3K4me2 H3K9ac, binder concentration: 100 nM): 0.716 ± 0.27
peptide microarray binding signal [3, 13]: 0.298 ± 0.09
peptide microarray binding signal [3, 14]: 0.293 ± 0.1
peptide microarray binding signal [4, 13]: 0.00778 ± 0.00063
peptide microarray binding signal [4, 14]: 0.00824 ± 0.00044

ARTKQTARKSTGG [H3 1-13 A R T Kme2 Q T A R Kme S T G G]
peptide microarray binding signal ([1]; peptide modifications: H3K4me2 H3K9me1, binder concentration: 50 nM): 0.0128 ± 0.00075
peptide microarray binding signal ([1]; peptide modifications: H3K4me2 H3K9me1, binder concentration: 500 nM): 0.0286 ± 0.0013
peptide microarray binding signal ([2]; peptide modifications: H3K4me2 H3K9me1, binder concentration: 10 nM): 0.656 ± 0.061
peptide microarray binding signal ([2]; peptide modifications: H3K4me2 H3K9me1, binder concentration: 100 nM): 0.43 ± 0.13
peptide microarray binding signal [3, 15]: 0.365 ± 0.067
peptide microarray binding signal [3, 16]: 0.152 ± 0.018
peptide microarray binding signal [4, 15]: 0.00797 ± 0.0012
peptide microarray binding signal [4, 16]: 0.00398 ± 0.00019

ARTKQTARKSTGG [H3 1-13 A R T Kme2 Q T A R Kme2 S T G G]
peptide microarray binding signal ([1]; peptide modifications: H3K4me2 H3K9me2, binder concentration: 50 nM): 0.0279 ± 0.0029
peptide microarray binding signal ([1]; peptide modifications: H3K4me2 H3K9me2, binder concentration: 500 nM): 0.0628 ± 0.0034
peptide microarray binding signal ([2]; peptide modifications: H3K4me2 H3K9me2, binder concentration: 10 nM): 0.766 ± 0.063
peptide microarray binding signal ([2]; peptide modifications: H3K4me2 H3K9me2, binder concentration: 100 nM): 0.786 ± 0.077
peptide microarray binding signal [3, 17]: 0.408 ± 0.12
peptide microarray binding signal [3, 18]: 0.343 ± 0.15
peptide microarray binding signal [4, 17]: 0.0325 ± 0.0041
peptide microarray binding signal [4, 18]: 0.0104 ± 0.00076

ARTKQTARKSTGG [H3 1-13 A R T Kme2 Q T A R Kme3 S T G G]
peptide microarray binding signal ([1]; peptide modifications: H3K4me2 H3K9me3, binder concentration: 50 nM): 0.133 ± 0.011
peptide microarray binding signal ([1]; peptide modifications: H3K4me2 H3K9me3, binder concentration: 500 nM): 0.21 ± 0.019
peptide microarray binding signal ([2]; peptide modifications: H3K4me2 H3K9me3, binder concentration: 10 nM): 1 ± 0.17
peptide microarray binding signal ([2]; peptide modifications: H3K4me2 H3K9me3, binder concentration: 100 nM): 1 ± 0.088
peptide microarray binding signal [3, 19]: 0.491 ± 0.058
peptide microarray binding signal [3, 20]: 0.325 ± 0.12
peptide microarray binding signal [4, 19]: 0.429 ± 0.054
peptide microarray binding signal [4, 20]: 0.369 ± 0.044

ARTKQTARKSTGG [H3 1-13 A R T Kme2 Q Tph A R K S T G G]
peptide microarray binding signal ([1]; peptide modifications: H3K4me2 H3T6ph, binder concentration: 50 nM): 0.00636 ± 7.4e-05
peptide microarray binding signal ([1]; peptide modifications: H3K4me2 H3T6ph, binder concentration: 500 nM): 0.0142 ± 0.0017
peptide microarray binding signal ([2]; peptide modifications: H3K4me2 H3T6ph, binder concentration: 10 nM): 0.139 ± 0.025
peptide microarray binding signal ([2]; peptide modifications: H3K4me2 H3T6ph, binder concentration: 100 nM): 0.385 ± 0.012
peptide microarray binding signal [3, 21]: 0.0372 ± 0.011
peptide microarray binding signal [3, 22]: 0.0131 ± 0.0018
peptide microarray binding signal [4, 21]: 0.00426 ± 0.0013
peptide microarray binding signal [4, 22]: 0.00271 ± 0.00042

ARTKQTARKSTGG [H3 1-13 A R T Kme3 Q T A R K S T G G]
peptide microarray binding signal ([1]; peptide modifications: H3K4me3, binder concentration: 50 nM): 0.00868 ± 0.00032
peptide microarray binding signal ([1]; peptide modifications: H3K4me3, binder concentration: 500 nM): 0.0201 ± 0.0038
peptide microarray binding signal ([2]; peptide modifications: H3K4me3, binder concentration: 10 nM): 0.383 ± 0.2
peptide microarray binding signal ([2]; peptide modifications: H3K4me3, binder concentration: 100 nM): 0.232 ± 0.072
peptide microarray binding signal [3, 23]: 0.596 ± 0.33
peptide microarray binding signal [3, 24]: 0.549 ± 0.54
peptide microarray binding signal [4, 23]: 0.0584 ± 0.025
peptide microarray binding signal [4, 24]: 0.0227 ± 0.011
